DRD3 antagonist: blocks the human D3 dopamine receptor; D3R cells, DiscoveRx beta-arrestin luminescence, antagonist mode; stronger effect = lower value; max response, negative = inhibition, %; hit rate 2.5% among 360,000; in the data active = max response below about -50%; inconclusive = no clear call, values can overlap the other calls; also: % is scaled to controls: 0 for no effect and ±100 for the full control effect
Target sequence (P35462 whole entry, looked up): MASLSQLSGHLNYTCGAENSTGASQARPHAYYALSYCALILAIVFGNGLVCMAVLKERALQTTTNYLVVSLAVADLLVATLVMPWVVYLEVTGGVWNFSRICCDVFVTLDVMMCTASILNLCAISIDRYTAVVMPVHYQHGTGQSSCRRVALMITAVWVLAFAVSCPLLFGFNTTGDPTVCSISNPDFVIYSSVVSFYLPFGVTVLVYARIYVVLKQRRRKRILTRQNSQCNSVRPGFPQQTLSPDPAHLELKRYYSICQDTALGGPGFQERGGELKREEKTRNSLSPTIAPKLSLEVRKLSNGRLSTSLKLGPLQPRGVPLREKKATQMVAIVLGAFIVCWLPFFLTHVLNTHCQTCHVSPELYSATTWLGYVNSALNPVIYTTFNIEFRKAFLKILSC
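Cells plated overnight at 1500 cells/well, then exposed to library compounds with dopamine controls for 90 minutes at 37 degrees C. DiscoveRx reagent added for 30–60 minutes at room temperature; luminescence read, quantitative HTS format.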
Integrin act MD: activators of alpha7 integrin expression for muscular dystrophy | alpha7betagal myoblasts, beta-gal FDG fluorescence, 48 h | AID 624291 | Potency, µM (series often up to 38.3 µM), for inactives: at the top dose activation, actives largely listed as activators | hit rate 0.064% among 350,000;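 also: potency is read from the fitted curve at half-maximal effect; 100% = response of the positive control SU9516; nearly all actives have a fitted effect of over 60% in size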
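Alpha7betagal+/- myoblasts (passage 13) were plated 16-24 hr, then exposed to compounds (1:260 dilution of DMSO stock) for 48 hours at 37C. After MPER lysis, β-galactosidase reporter activity was read as FDG fluorescence (ex 480/em 540) after 30 minutes.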
S2 tox: cell viability loss in ATXN counter-screen | Potency, µM (highest dose often 56.7 µM), most hits filed as cytotoxic | S2 cells (HEK-293 line with an ATXN2-luciferase reporter) viability, CellTiter-Fluor protease fluorescence, 24 h | AID 651635 | hit rate 0.49% among 400,000; also: potency is read from the fitted curve at half-maximal effect; nearly all actives have a fitted effect of over 40% in size
DRD3 agonist: D3 dopamine receptor (human) agonism. AID 652048. hit rate 0.58% among 410,000. D3R DiscoveRx beta-arrestin cells, luminescence, 90 min. max activation, %. P35462; in the data active = max activation above about 30%; also: 0% is about no effect
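Agonist mode: compounds and dopamine controls were applied to plated cells for 90 min at 37 degrees C after an overnight attachment at 1500 cells/well. Luminescent read-out followed 30 - 60 minutes at room temperature with DiscoveRx detection reagent.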
ATXN2 expr inh: ATXN2 expression inhibition | HEK-293 ATXN2-luciferase reporter, luminescence, 24 h | Potency, µM (doses to about 57 µM), inactives show top-dose activity change, negative = inhibition, hits mostly inhibitors | hit rate 0.72% among 360,000 | AID 1745845; also: potency is read from the fitted curve at half-maximal effect; % is scaled to controls: 0 for no effect and ±100 for the full control effect; nearly all actives have a fitted effect of over 55% in size
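ATXN2-luciferase reporter cells (luciferase flanked by upstream and downstream ATXN2 gene portions) were treated 24 h at 37 °C with compounds at up to 57 uM. SteadyGlo luminescence gave expression; GF-AFC fluorescence gave viability.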
IL-1B inflam inh: blocks inflammasome-driven IL-1 beta release; hit rate 4.7% among 360,000; THP-1 LPS/ATP IL-1B secretion, AlphaLISA, 16 h; stronger effect = lower value; activity change, % at 57.5 µM; in the data active = activity change below about -50%; inconclusive = mostly about -30% to -49%; also: % is scaled to controls: 0 for no effect and ±100 for the full control effect
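THP-1 cells pretreated 1 hr with compounds (up to 57.5 uM final), then stimulated with LPS (250 ng/mL final) plus ATP (1.25 mM final); secreted IL-1B measured by AlphaLISA after 16 hr, decreased signal indicating inhibition.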
* = called active by the depositor; i = inactive; ? = inconclusive; nt = not tested or not shown; [ ] = remark or other dose. Rows were chosen to be rich in hits. Some 7% of all compounds tested hit in one or more screens of this group. Unless noted, calls follow the shape of the dose curve; as a rule, active = well fitted curve in the direction sought with a large enough effect; inconclusive = small, poorly fitted or top-dose-only effect, or another doubt; inactive = no such curve, though single readings can be large; an effect the other way counts as inactive or inconclusive.

SMILES	DRD3 antagonist	Integrin act MD	S2 tox	DRD3 agonist	ATXN2 expr inh	IL-1B inflam inh
COc1nc(NCCN2CCOCC2)nc(Nc2ccccc2)n1	4.4	7.0%	i	-0.6	36.9%	7.6
CCCC(O)(CCC)C(=O)NN(C(=O)OC)c1ccccc1	-5.2	1.4%	i	-3.5	-11.9%	-1.1
COCCN1Cc2cccc(C(=O)Nc3ccc(C(=O)OC)cc3)c2C1=O	nt	nt	i	6.3	-5.8%	nt
CN(CCc1ccccc1)C(=O)c1ccc(NC(=O)Cc2ccc(NC(=O)C3CCN(C(=O)C4CCCCC4)CC3)cc2)cc1	0.0	-22.1%	?	10.7	-4.3%	2.1
Cc1ccc2[nH]c3ccccc3c(=O)c2c1	-2.4	5.4%	nt	-7.9	-22.6%	-15.6
O=C(COC(=O)CCC1CCCC1)Nc1ccccc1Br	1.8	18.9%	i	-0.9	1.7%	0.0
COc1ccc(/C=C2\CCC/C(=C\C=N\N(C)C)C2=O)cc1	-0.2	-18.5%	nt	-1.3	nt	-59.2*
CCCCC1(Cc2ccc([N+](=O)[O-])cc2)C(=O)N(c2ccccc2)N(c2ccccc2)C1=O	8.6	-49.8%	i	1.6	4.6%	-57.9*
O=C(c1ccc([N+](=O)[O-])cc1)N1CCC(Cc2ccccc2)CC1	-8.3	-11.0%	i	0.4	-13.0%	-76.4*
O=c1[nH]c(=S)[nH]c2c1[C@H](C1CC1)O[C@H](CCc1ccccc1)C2	-84.0*	nt	i	-13.4	-8.8%	1.1
CCc1[nH]nc2c1C(C(C)C)C(C#N)=C(N)O2 (stereo not drawn)	-0.3	3.7%	i	-1.1	-3.5%	-83.5*
CC(C)N(C(=O)[C@H]1CC(CC(=O)NCCc2ccccn2)C(=O)N2CCc3c([nH]c4ccccc34)[C@]12C)C(C)C (stereo partly drawn)	?	13.8%	i	0.0	-4.4%	21.6
COc1ccc(/C(C)=N/NC(=O)CNC(=O)COc2ccccc2)c(OC)c1	-6.6	-27.9%	i	0.1	15.0%	-4.2
O=C(C1=C(O)C(=O)N(CCN2CCOCC2)C1c1ccc(Cl)cc1)c1cc2ccccc2o1 (stereo not drawn)	2.4	-3.1%	i	-2.1	nt	-5.9
COc1cc(C(C(=O)NC2CCCC2)N(C(=O)c2snc(C(N)=O)c2N)c2ccccc2)cc(OC)c1OC (stereo not drawn)	-11.3	4.5%	i	-2.3	-6.5%	-10.4
Cc1c2cnn(-c3ccccc3)c(=O)c2c(C)n1CCCC(=O)N1CCN(c2ncccn2)CC1	0.0	-7.2%	i	1.3	0.7%	-19.1
O=C(NCCN1CCOCC1)c1ccccc1N1C(=O)[C@@H]2Cc3c([nH]c4ccccc34)C(c3ccccc3)N2C1=O (stereo partly drawn)	0.0	6.0%	i	-24.4	3.2%	-6.0
Clc1ccc(CSC2=NCCCN2)cc1Cl	-57.5*	-43.2%	i	-10.3	-22.8%	?
COc1ccc(CCNc2nc(-c3ccccc3OC)cc(C(F)(F)F)n2)cc1OC	nt	nt	i	7.8	-15.5%	nt
C=CCn1c(=N)n(CC(=O)c2ccccc2)c2ccccc21	19.5	12.2%	i	0.1	-12.3%	?
CCN1CCN(c2oc(-c3ccccc3C)nc2S(=O)(=O)c2ccccc2)CC1	-83.5*	-33.4%	i	-35.8	-3.6%	-30.0
Cc1nnn(C23C[C@@H]4C[C@@H](CC(C(=O)N5CCN(c6ccccc6)CC5)(C4)C2)C3)n1	0.0	1.8%	i	0.2	nt	-5.9
C=CCNC(=S)N/N=C/c1ccc(C(F)(F)F)cc1	3.2	-23.0%	?	10.3	?	-55.6*
CC(C)(CN1CCN(C(c2ccccc2)c2ccccc2)CC1)NS(=O)(=O)c1ccccc1	-52.6*	-55.1%	i	-36.5	-20.7%	13.0
O=C(Nc1c[nH]c(=O)[nH]c1=O)c1ccccc1Br	3.1	-23.9%	i	3.8	5.6%	12.1
SMILES	DRD3 antagonist	Integrin act MD	S2 tox	DRD3 agonist	ATXN2 expr inh	IL-1B inflam inh
CC(=O)Nc1ccc(S(=O)(=O)N2CCN(Cc3nc4sc(C)c(C)c4c(=O)[nH]3)CC2)cc1	-6.4	25.4%	i	1.6	-11.7%	26.6
CCOC(=O)COc1ccc2cc(C(=O)OCC)c(=O)oc2c1	-15.4	8.8%	i	-4.4	-6.8%	-79.7*
O=C(OCc1nnc(-c2ccccc2)o1)c1ccc(CO)cc1	-51.4*	23.8%	i	-3.9	-41.4%	-5.1
CC(C)CCSc1cc(NCCO)c([N+](=O)[O-])c2nonc12	15.7	9.4%	i	-1.4	5.3%	0.9
Cc1cc(NC(=O)c2cccc(S(=O)(=O)N3CCCCCC3)c2)n(-c2ccccn2)n1	-54.9*	-10.3%	i	-7.4	-0.3%	-18.4
Cc1ccc(C(=O)OCC(=O)Nc2ncc(C(F)(F)F)cc2Cl)cc1NC(=O)c1ccco1	6.4	-23.5%	?	29.1	4.7%	13.2
CCCCNC(=O)C1(C)CCN1C(=O)c1ccc(C(F)(F)F)nc1C (stereo not drawn)	-5.6	nt	i	-4.4	3.8%	-0.2
Cc1cc(C)c(O)c(CN(C)Cc2cc(Cl)cc(Cl)c2O)c1	16.6	-29.3%	i	41.5*	?	-90.3*
Cc1ccc(C)n1-c1ccc(C(=O)Nc2ccccc2F)cc1	14.6	7.8%	i	-1.4	16.8%	-86.9*
Cc1ccc(OCCCCCN2CCOCC2)c(Cl)c1	?	-16.6%	i	-20.7	14.9%	-16.3
COc1cc(Cc2nccc3cc(OC)c(OC)cc23)c(NC(C)=O)cc1OC	9.2	5.9%	i	16.7	6.8%	20.7
CCOC(=O)C1CCN(c2ncnc3nc[nH]c23)CC1	2.1	-20.2%	i	-0.4	-5.2%	-55.5*
Cn1nnnc1Sc1ncnc2scc(-c3ccsc3)c12	nt	nt	?	nt	14.1µM*	nt
Cc1ccc(C(O)(C(=O)NNS(=O)(=O)c2ccc(C)cc2)c2ccc(C)cc2)cc1	0.3	25.3%	i	-1.2	3.7%	-52.6*
Cc1ccc(NC(=O)CCN2C(=O)c3ccccc3S2(=O)=O)cc1F	-2.9	17.6%	i	-2.9	3.8%	11.5
COc1cc2c(cc1OC)CN(C(=O)c1ccc(OC)c(S(=O)(=O)N3CCCC3)c1)CC2	5.1	-8.0%	i	-18.4	-3.4%	-7.8

Bioassay records from PubChem.
